Where “and” joins values, the source holds several entries; their conditions need not be identical. Equal entries are not always repeated. In all, about 390,000 compounds went through this assay and about 17,000 (4.4%) were called active. Inconclusive results (about 8%) are left out. Calls follow the shape of the dose curve; as a rule, active = well fitted inhibition curve with a large enough effect; inconclusive = small, poorly fitted or top-dose-only effect; inactive = no such curve, though single readings can be large or run the other way. The sample as a whole holds a higher share of actives than the screen did. Some compounds were tested as several samples or in several runs, with calls that do not always agree.
% is scaled to controls: 0 for no effect and ±100 for the full control effect; potency is read from the fitted curve at half-maximal effect.

Sequence of Lysine-specific demethylase 4A (Homo sapiens) (O75164 whole entry, looked up, the tested form may be a part): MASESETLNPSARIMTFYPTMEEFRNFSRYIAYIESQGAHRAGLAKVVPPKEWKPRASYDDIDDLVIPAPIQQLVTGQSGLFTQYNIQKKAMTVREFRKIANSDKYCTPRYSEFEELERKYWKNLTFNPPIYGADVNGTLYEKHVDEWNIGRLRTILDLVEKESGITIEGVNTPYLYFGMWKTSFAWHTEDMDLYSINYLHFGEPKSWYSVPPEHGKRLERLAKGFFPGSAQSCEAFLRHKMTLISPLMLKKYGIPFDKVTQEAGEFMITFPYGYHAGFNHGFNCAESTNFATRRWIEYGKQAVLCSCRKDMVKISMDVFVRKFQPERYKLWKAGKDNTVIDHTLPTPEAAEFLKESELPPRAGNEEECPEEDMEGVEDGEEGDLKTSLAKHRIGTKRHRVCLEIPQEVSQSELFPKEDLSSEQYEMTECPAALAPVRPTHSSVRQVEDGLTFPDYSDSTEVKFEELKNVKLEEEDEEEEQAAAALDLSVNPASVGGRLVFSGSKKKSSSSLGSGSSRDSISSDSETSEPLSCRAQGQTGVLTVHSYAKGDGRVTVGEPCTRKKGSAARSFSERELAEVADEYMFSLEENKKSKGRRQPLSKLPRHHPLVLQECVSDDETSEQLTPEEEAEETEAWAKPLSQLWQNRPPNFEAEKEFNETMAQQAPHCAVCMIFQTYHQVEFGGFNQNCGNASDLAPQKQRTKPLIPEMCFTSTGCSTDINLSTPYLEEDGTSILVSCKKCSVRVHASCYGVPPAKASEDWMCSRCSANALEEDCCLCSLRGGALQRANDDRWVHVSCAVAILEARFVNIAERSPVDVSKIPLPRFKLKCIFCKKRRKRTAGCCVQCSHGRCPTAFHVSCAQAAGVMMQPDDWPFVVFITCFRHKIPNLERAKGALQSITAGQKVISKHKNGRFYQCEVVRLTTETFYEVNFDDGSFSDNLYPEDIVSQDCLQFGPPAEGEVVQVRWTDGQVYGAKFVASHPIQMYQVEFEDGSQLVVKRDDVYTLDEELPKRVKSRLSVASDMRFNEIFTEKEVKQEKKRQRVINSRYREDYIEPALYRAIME

The test addresses Lysine-specific demethylase 4A (Homo sapiens) (UniProt O75164). Briefly: qHTS Assay for Inhibitors of JMJD2A-Tudor Domain. Also: nearly all actives have a fitted effect of over 50% in size. To be noted: AlphaScreen JMJD2A-Tudor / H3K4me3 peptide binding; series mostly up to 114 µM; activity change, negative = inhibition: at the top concentration. For orientation: In qHTS, concentration-response curves come from the screen itself.
As to `Cc1nn(C(=O)c2c(F)cccc2F)c(C)c1S(=O)(=O)N1CCOCC1`, the “activity change, negative = inhibition” value was -6.39% (inactive).

As to `CCn1cc2nc(SCc3cccc(F)c3)n(CCc3ccccc3)c(=O)c2n1`, the “activity change, negative = inhibition” value is -13.6% (inactive). `Cc1ccc(OCCCC(=O)N2CCOCC2)c(C)c1`: the “activity change, negative = inhibition” value is 6.76% (inactive). As for `CC(C)c1ccc(OCC(=O)N(Cc2ccc(N(C)C)cc2)C2CCS(=O)(=O)C2)cc1` (stereo not drawn), the Potency is 44.7 µM (active).

On to `O=C(CSc1ncn[nH]1)Nc1ccnc2ccccc12`, for which the “activity change, negative = inhibition” value is -14.5% (inactive). As to `Cc1ccc(C(=O)N/C(=C/c2cccs2)C(=O)NCC2CCCO2)cc1` (stereo not drawn), the “activity change, negative = inhibition” value was -4.23% (inactive).

Take `S=c1[nH]ccn1-c1ccc(Cl)cc1`: the Potency is 10 µM (active). Take `CCOCCCNC(=O)c1c(NC(=O)Cc2coc3c(C)c(C)ccc23)sc2c1CCC2`: the “activity change, negative = inhibition” value is -26.7% (inactive). Consider `CCOc1ccc(C(=O)/C=C/c2cn(CC(O)CN3CCCCCC3)c3ccccc23)cc1` (stereo not drawn), for which the Potency was 70.8 µM (active). In the case of `CCC(C)[C@@H](C(=O)N1CCNCC1)n1cc(CCCCN)nn1` (stereo partly drawn), the “activity change, negative = inhibition” value was -14.4% (inactive). On the same count and under the same terms, for `CCCNC(=O)C1CCC(Cn2c(=O)c3sccc3n(Cc3ccccc3F)c2=O)CC1` (stereo not drawn) the value was -1.33% (inactive); for `N#Cc1cc([N+](=O)[O-])ccc1Oc1cccc(/C=N/NC(=O)c2ccc(Cl)cc2)c1`, 3.79% (inactive); for `COc1ccc(C(=O)N/N=C(\C)CC(=O)Nc2ccc(Cl)cn2)cc1`, -13.5% (inactive). As to `CN(C)c1ccc(C(=S)N2CCN(C(=S)Nc3ccc(Cl)cc3)CC2)cc1`, the Potency is 28.2 µM (active). Take `Cc1nc([N+](=O)[O-])nn1C12CC3CC(CC(Br)(C3)C1)C2`: the Potency is 56.2 µM (active). As to `CC(CCCc1ccccc1)NC(=O)c1nn(-c2ccc(Cl)cc2)nc1CO` (stereo not drawn), the “activity change, negative = inhibition” value is -3.77% (inactive). Turning to `COc1ccc(NC(=O)C(c2ccccc2)N2Cc3ccccc3C2=O)cc1` (stereo not drawn), the “activity change, negative = inhibition” value is -26% (inactive). On to `CCc1c(C)sc(NC(=O)c2ccc(Br)o2)c1C(=O)OC`, for which the “activity change, negative = inhibition” value was 71.5% (inactive).

For the compound `COc1ccc(C(=O)/C=C/Nc2ccccn2)cc1`, the “activity change, negative = inhibition” value was 1.84% (inactive). Regarding `Cc1cc(C)c(-c2n[nH]c3c2C(c2ccccc2F)N(CCO)C3=O)c(O)c1` (stereo not drawn), the “activity change, negative = inhibition” value was -1.26% (inactive). Turning to `CCOc1ccc(N(Cc2ccccc2)C(=O)c2nc(S(C)(=O)=O)ncc2Cl)cc1`, the “activity change, negative = inhibition” value is -13.2% (inactive). In the case of `CC1=C(N2CCN(c3ncccn3)CC2)CCC1=O`, the “activity change, negative = inhibition” value was -10% (inactive). In the case of `COc1ccc(Cc2nnc(SC)[nH]c2=O)cc1`, the “activity change, negative = inhibition” value is -2.11% (inactive). As to `CCc1cnc2c(c1SCC(=O)c1ccccc1)c(=O)n(C)c(=O)n2C`, the “activity change, negative = inhibition” value is -8.44% (inactive). On to `COc1cccc(-n2c(=O)c3c(C)c(C(=O)N(C)C)sc3n(CC(=O)NCCc3ccc(OC)c(OC)c3)c2=O)c1`, for which the Potency result is “inactive and 79.4 µM (active)”. As to `O=c1/c(=C/c2ccc(CNS(=O)(=O)c3ccccc3)o2)sc2n1CCN=2`, the “activity change, negative = inhibition” value was -24.9% (inactive).

Consider `O=C(Nc1cc(C(F)(F)F)ccc1Cl)c1ccc2c(c1)CCN2S(=O)(=O)c1ccccc1`, for which the “activity change, negative = inhibition” value was 3.14% (inactive). On the same count and under the same terms, for `CC(=O)Nc1ccc(NS(=O)(=O)c2ccc3c(c2)NC(=O)CC(=O)N3)cc1` the value was -12.2% (inactive); for `CCOc1ccccc1CNC(=O)Nc1cn(CC(C)C)c(=O)c2ccccc12`, -14.9% (inactive).

`C#CCOc1ccc(C2CC(=O)Nc3c2c(C)nn3-c2nc(C)cc(C)n2)cc1` (stereo not drawn): the “activity change, negative = inhibition” value was -27.2% (inactive). On the same count and under the same terms, for `COc1ccc(-c2nc(CN3CCN(c4ncccn4)CC3)c(C)o2)cc1C` the value was -29.1% (inactive). Consider `COc1ccc(NC(=O)CN(C)C(=O)c2n[nH]c3ccccc23)cc1`, for which the “activity change, negative = inhibition” value is -9.29% (inactive). In the case of `CCOC(=O)c1ccc(NC(=O)C2CC(=O)N(c3ccc4c(c3)OCCO4)C2)cc1` (stereo not drawn), the “activity change, negative = inhibition” value was -16.7% (inactive). Turning to `COCCNC(=O)c1cc(-c2cccc(Cl)c2)on1`, the “activity change, negative = inhibition” value is -21.2% (inactive). For the compound `CC(=O)Nc1ccc(S(=O)(=O)N2CCN(c3ccccc3)CC2)cc1`, the “activity change, negative = inhibition” value is -21.8% (inactive).

Consider `Oc1ccc(N=Cc2sc3ccccc3c2Cl)cc1`, for which the Potency is 50.1 µM (active). Regarding `Cc1ccc(CSc2oc(-c3cccs3)nc2S(=O)(=O)c2ccc(C)cc2)cc1`, the “activity change, negative = inhibition” value is -1.37% (inactive).

In the case of `O=C(CC1N=C2c3ccccc3N=C(SCc3cccc(Cl)c3)N2C1=O)NCc1ccc2c(c1)OCO2` (stereo not drawn), the “activity change, negative = inhibition” value was -21.7% (inactive).

Consider `O=C(Cn1ncc(N2CCCC2)c(Br)c1=O)c1ccc(Cl)cc1`, for which the “activity change, negative = inhibition” value is -11.7% (inactive). As to `COc1ccc(NC(=O)CN(C)C(=O)c2ccc(NC3CC3)c([N+](=O)[O-])c2)cc1`, the “activity change, negative = inhibition” value was -29.9% (inactive). As for `COc1cc(CNCc2cccs2)cc(Br)c1OC`, the “activity change, negative = inhibition” value was -0.752% (inactive). On the same count and under the same terms, for `CCCN(CCC)S(=O)(=O)c1ccc(C(=O)Nc2sc3c(c2C(=O)OC)CCN(CC)C3)cc1` the value was -9.17% (inactive); for `Cc1ccc(Cl)cc1N1CCN(C(=O)C2CCC(CNS(=O)(=O)c3cccs3)CC2)CC1` (stereo not drawn), -20.2% (inactive).

On to `Cc1ccc(CCNC(=O)c2ccc3c(c2)nc2n3CCC(C)C2)cc1` (stereo not drawn), for which the “activity change, negative = inhibition” value is -11% (inactive). For `Clc1cccc(Cl)c1OCCOCCNCc1ccccc1`, the Potency is 20 µM (active).

In the case of `O=C(O)CSc1nnc(-c2ccc3c(c2)OCO3)n1-c1ccccc1`, the “activity change, negative = inhibition” value was -4.9% (inactive). As to `O=C1CN(Cc2ccccc2)S(=O)(=O)c2ccccc21`, the Potency is 79.4 µM (active).

On to `COc1ccccc1Nc1ncnc2c1oc1ccccc12`, for which the “activity change, negative = inhibition” value was 17.7% (inactive).

For the origin of these results see PubChem BioAssay AID504339 (National Center for Advancing Translational Sciences (NCATS), 2011).
